Bioassay records (PubChem)
KDM5B inhibitor: Primary screen for KDM5B Histone Demethylases FDH-coupled qHTS | Lysine-specific demethylase 5B (Homo sapiens), Q9UGL1 | Potency, µM (doses to about 57.7 µM), hits mostly inhibitors | 220,000 compounds, 2.6% hits | KDM5B demethylase, FDH-coupled NADH fluorescence (FDH is formaldehyde dehydrogenase); active = well fitted inhibition curve with a large enough effect; note: nearly all actives have a fitted effect of over 70% in size
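Compound dilutions met 200 nM (final) KDM5BΔAP for 10 min at room temperature before substrate addition. The substrate mix held 12.5 µM H3K4me3 with cofactors 25 µM α-ketoglutarate and 50 µM Fe²⁺. NADH signal gain over 30 min defined activity.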
Of the large screens only hits and unclear results are named; the others gave an inactive call. Shown is part of a subset that was picked to be rich in hits.

COC(=O)C1(NC(=O)c2c(F)cccc2Cl)CCCCC1	none
O=C(CNC(=O)c1cc(F)cc(F)c1)NCCN1CCc2ccccc2C1	none
CCOC(=O)c1ccc(S(=O)(=O)Nc2ccccc2-c2nnc3n2CCCCC3)cc1	none
CCc1ccc(CNC(=O)c2ccc(CN3C(=O)NC4(CCOCC4)C3=O)cc2)cc1	none
Cn1c(=O)c2c(ncn2CC(=O)Nc2ccc3c(c2)CCC3)n(C)c1=O	none
CN(C)c1cccc(-c2nccc3c(=O)cc(N(C)C4CCOCC4)oc23)c1	KDM5B inhibitor 28.2µM
Cc1ccc(CNC(=O)c2ccc(NC(=O)c3cc4c(=O)[nH]c(C)cn4n3)cc2)cc1	KDM5B inhibitor 3.16µM
COc1ccc(-c2nc3cc(C)ccc3cc2CN2CCCC(OC)C2)cc1 (configuration not stated)	KDM5B inhibitor 25.1µM
COc1ccccc1-c1nc(C(=O)NCc2cccnc2)n2ccncc12	KDM5B inhibitor 79µM
Cc1cc(C(=O)NCC2CC2)c2c(C3CCCNC3)noc2n1 (configuration not stated)	none
O=C(NCc1ccc2c(c1)OCO2)c1ccccc1Cl	none
CCC(=O)N(C1CCOCC1)C1CCN(Cc2ccc(C)cc2)CC1	none
CCC(=O)N1CCc2c(C(=O)NCc3cccnc3)cccc21	none
CCc1nn(-c2ccccc2)c(Oc2ccccc2OC)c1CCC(=O)NCCOC	none
C=C(C)Cn1c(=O)c2c(nc(-n3nc(C)c(C)c3C)n2CCC)n(C)c1=O	none
COc1ccc([N+](=O)[O-])cc1NC(=O)COC(=O)c1ccc2c(c1)NC(=O)CS2	none
COc1cccc(C2CC(=O)Nc3ccsc32)c1OC (configuration not stated)	none
O=C(c1ccccc1)N1CCC2(CC1)SCC(=O)N2c1ccccc1	none
Cc1cn2nc(-c3nc(C4CCCN(C(=O)c5ccccc5)C4)no3)cc2c(=O)[nH]1 (configuration not stated)	none
CC1CCC(C(=O)Nc2ccc(-c3nnc4n3CCCC4)cc2)CC1 (configuration not stated)	none
O=C(NC1CC(c2nnc(CO)n2C2CC2)C1)C1(c2ccccc2)CCCC1 (configuration not stated)	none
Cn1nc(C(=O)N2CCOCC2)cc1C(=O)Nc1ccc(Cl)cc1Cl	none
Cc1ccccc1C(=O)N1CCc2[nH]nc(C(=O)NCCCc3ccccc3)c2C1	none
CCSc1nnc(-c2ccccc2NC(=O)C(CC)n2cccn2)c(=O)[nH]1 (configuration not stated)	none
Cc1ccc(F)cc1S(=O)(=O)NC1CCN(c2ccc(=O)n(CC3CC3)n2)CC1	KDM5B inhibitor 28.2µM
CCCc1noc(-c2ccn3c(CNC(=O)c4ccccc4OCC)nnc3c2)n1	KDM5B inhibitor 10µM
OCC1(Cc2ccccc2Cl)CCN(Cc2cc3ccccc3o2)CC1	none
O=c1oc2cc(OS(=O)(=O)c3ccccc3)ccc2cc1-c1ccccc1	none
O=C(CCC1CCCN(S(=O)(=O)c2ccccc2F)C1)NCCN1CCOCC1 (configuration not stated)	KDM5B inhibitor 20µM
Cc1cn2nc(C(=O)NCc3ccccc3)cc2c(N(C)Cc2ccccc2)n1	KDM5B inhibitor 32µM
COc1ccc(-c2nnc(SCc3nc(-c4ccco4)no3)n2CCc2ccccc2)cc1	none
COCCn1c(C(=O)OC)c(NC(=O)Cc2ccccc2)c2cc(NC3CCCCC3)cnc21	none
CC(=O)c1ccc(N2CCN(C(=O)c3csc(-c4ccc(Cl)cc4)n3)CC2)cc1	none
CN(C)C1=C(C(=O)Nc2ccc(F)cc2)S(=O)(=O)c2ccccc21	none
CC(C)NC(=O)c1nc(Cc2c[nH]c3ccccc23)no1	none
Cc1ccc(OCC(=O)N(C)CC(=O)N(CC(C)C)c2c(N)n(CC(C)C)c(=O)[nH]c2=O)cc1C	none
COc1ccccc1-c1ccc2ncc(Nc3ccc4c(c3)OCO4)n2n1	none
COc1ccccc1CNC(=O)C(C)C	none
CCCOc1nccnc1NC1CCN(C(=O)c2cccnc2)CC1	KDM5B inhibitor 28µM
O=C(Nc1c(-c2ccc(F)cc2)nc2ccccn12)c1ccccc1F	none
CC(Sc1ccc2c(c1)OCCCO2)C(=O)Nc1ccc2ccccc2c1 (configuration not stated)	none
Cn1nc(C(=O)NCc2ccco2)c2ccccc2c1=O	none
Cc1ccc(NC(=O)Cc2nnc(SCC(=O)c3ccc(C#N)cc3)n2C)cc1	none
COc1cccc(-c2cccc(COc3cnc4c(ccn4CC(=O)O)c3)c2)c1F	KDM5B inhibitor 35.5µM
CC1=NOC2(CCN(C(=O)c3ccc(C(F)(F)F)cc3)C2)C1 (configuration not stated)	none
CC(=O)NC1(C)CCCN(Cc2cc(-c3cccc(N4CCOCC4)c3)cs2)C1 (configuration not stated)	none
N#Cc1ccccc1CN1CCCCC1c1nc(CCOCC2CCCC2)no1 (configuration not stated)	none
C=C(C)CNC(=S)N/N=C(/C)c1ccc(C)o1	none
CC(C)(C)C1CCC(C(=O)NCCc2c[nH]c3ccccc23)CC1 (configuration not stated)	none
CCN(C(=O)CCC(=O)N1CCC(C)(c2noc(-c3ccccn3)n2)CC1)c1ccccc1	none
CCc1nc2c(c(-c3ccc(O)cc3)n1)CN(CCC(C)C)CC2	none
O=C(c1ccncc1)N1CC[C@H](c2nnc(-c3ccncc3)o2)C1	none
CCN(C(=O)C(=O)c1c(C)n(C)c2ccccc12)c1ccccc1	none
CC(C)c1ccc(NC(=O)O[C@@H]2CO[C@H]3[C@@H]2OC[C@@H]3NC(=O)c2ccccc2)cc1	none
CCCCN1CC(C(=O)Nc2ccc(C(=O)Nc3ccc(Br)cc3C)cc2)CC1=O (configuration not stated)	none
COc1cc(NC(=O)N[C@H]2CO[C@H]3[C@@H]2OC[C@@H]3Nc2nccc(-c3ccc(N(C)C)cc3)n2)cc(OC)c1	none
Cn1c(-c2ccc(CN3CCc4[nH]cnc4C3C(=O)O)o2)nc2ccccc21 (configuration not stated)	KDM5B inhibitor 28.2µM
COc1ccc(NC(=O)N2C[C@@H]3C[C@H](C2)c2ccc(NC(=O)c4ccc(C#N)cc4)c(=O)n2C3)cc1	none
O=C(/C=C/c1ccccc1)Nc1ccc2c(c1)CCC2	none
O=[N+]([O-])c1ccc(CON=C2CCC3(CC2)OCCO3)cc1	none
N#Cc1cccc(C(=O)NCCSC(F)(F)F)c1	none
COc1cc(OC)c(N2CC(C(=O)Nc3c(C)nn(C)c3C)CC2=O)cc1Cl (configuration not stated)	none
CNC(=O)c1cc(-c2ccncc2)cc2c1OCCN2Cc1cccnc1	none
CC(=O)N[C@H]1C[C@@H](c2nc(-c3ccc4c(c3)OCO4)no2)N(C)C1	none
COc1ccc(NC(=O)c2nc3ccccc3nc2N2CCN(C)CC2)cc1	none
Cc1ccccc1-n1c(SCC(=O)NC(C)c2cc3ccccc3o2)nnc1N1CCOCC1 (configuration not stated)	none
CN(C)C(=O)Cc1c[nH]c2ncc(-c3cnn(C)c3)cc12	KDM5B inhibitor 39.8µM
O=C(NCc1cccnc1)C1CCC1	none
Cc1c(-c2ccccc2F)[nH]c2ccc(CNS(=O)(=O)C3CC3)cc12	KDM5B inhibitor 28.2µM
COc1ccccc1-c1cc(C(=O)N2CCOCC2)c2cnn(C)c2n1	none
CCc1ccc(C(=O)NC2CCN(c3cnn(C)c(=O)c3)CC2)cc1	none
O=C(O)c1cccc([S+](=O)([O-])N2CC(CNC(=O)c3ccccc3)C3(CN(c4ccccc4)C3)C2)c1 (configuration not stated)	none
CN(C)CCN(C)C(=O)c1ccc2c(c1)NC(C)(COc1ccccc1)CO2 (configuration not stated)	none
Cc1cccc(NC(=O)Cn2ccn3nc4c(c3c2=O)CCCC4)c1C	KDM5B inhibitor 28µM
